The results in this text go back to PubChem BioAssay (NCI).

Compounds without any hit were thinned out: in the full panel of roughly 83,000, 20% have a hit.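 Results are percent growth after 48 hours of single-concentration exposure. 100 means growth as in untreated cells, lower positive values show inhibition; negative values down to -100 show cell death.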 A number with no mark means an inactive call. The source made the active and inactive calls. Rule for the calls: active = growth percent below 10; inactive = the rest.

Some test systems named below: NCI-H23 lung; NCI-H226 lung; NCI-H322M lung; HOP-62 NSCLC; NCI-H460 lung; HOP-92 NSCLC; NCI-H522 lung; A549/ATCC NSCLC; 786-0 renal; COLO 205 colon.
Experiment in all cases: NCI-60 one-dose screen, 48 h (100 = growth as untreated, 0 = no growth, -100 = all killed)
Details in all cases: 10 µM unless noted

On to `Cn1c(-c2c(N)n(CCCN3CCOCC3)c3nc(C#N)c(C#N)nc23)nc2ccccc21`, for which the growth was 93.2% in the experiment with NCI-H23 lung; 89.7% in the experiment with NCI-H226 lung; 78.1% in the experiment with NCI-H322M lung; 76.4% in the experiment on HOP-62 NSCLC; 106% in the experiment on NCI-H460 lung; -6.11% (active) with HOP-92 NSCLC. Further, the growth in the experiment with NCI-H522 lung was 77.4%; with A549/ATCC NSCLC, 86.8%; with 786-0 renal, 23.3%; in the experiment with COLO 205 colon, 70%.
Consider `C=C1C(=O)O[C@H]2[C@H]1CC/C(COC(=O)NCc1c[nH]c3ccc(F)cc13)=C\CC[C@@]1(C)O[C@@H]21`, for which the growth was 48.4% in the experiment with NCI-H23 lung; 4.11% (active) in the experiment on NCI-H226 lung; 80.9% in the experiment with NCI-H322M lung; 62.4% in the experiment with HOP-62 NSCLC; 27.9% with NCI-H460 lung; -18.1% (active) in the experiment with HOP-92 NSCLC. Further, the growth with A549/ATCC NSCLC was 54.6%; in the experiment with 786-0 renal, -51.5% (active); with COLO 205 colon it was -59.1% (active).
Regarding `CSc1nc2sc3cccc(Cl)c3n2c(=N)c1C#N`, the growth with NCI-H23 lung is 90.5%; in the experiment with NCI-H226 lung it was 93.5%; with NCI-H322M lung, 99.8%; with HOP-62 NSCLC, 97%; in the experiment with NCI-H460 lung, 102%; in the experiment on HOP-92 NSCLC it was 82.4%. In addition, the growth in the experiment with A549/ATCC NSCLC was 100%; with COLO 205 colon, 56.1%.
Consider `N#Cc1cccc(-c2ccc3c(c2)NC(=O)/C3=C\c2ccc[nH]2)c1`, for which the growth is 34.2% in the experiment on NCI-H23 lung; 41.6% with NCI-H226 lung; 45.5% in the experiment on NCI-H322M lung; 62.7% with HOP-62 NSCLC; 22.4% in the experiment with NCI-H460 lung; 56.7% with HOP-92 NSCLC. Besides, the figures for the growth in the experiment with A549/ATCC NSCLC, with 786-0 renal and in the experiment on COLO 205 colon were 86.5%, 74.5% and 3.47% (active), respectively.
Take `Cc1nn(-c2ccccc2)c(Oc2c(Cl)cccc2Cl)c1/C=N/N=c1\sc2ccccc2n1C`: the growth in the experiment with NCI-H23 lung is 72.5%; in the experiment on NCI-H226 lung it was 53.3%; in the experiment on NCI-H322M lung, 82.2%; with HOP-62 NSCLC, 83.6%; in the experiment with NCI-H460 lung, 17.4%; in the experiment with HOP-92 NSCLC, 60.3%. For the same molecule, the figures for the growth in the experiment on A549/ATCC NSCLC, in the experiment on 786-0 renal and in the experiment on COLO 205 colon were 47.5%, 50.8% and 40.8%, respectively.
Turning to `COc1cc2c(=O)n(CCCN(C)C)c3c4cc5c(cc4ccc3c2cc1OC)OCO5`, the growth was 58.6% with NCI-H23 lung; 52.8% in the experiment on NCI-H226 lung; 61.6% in the experiment on NCI-H322M lung; 38% in the experiment with HOP-62 NSCLC; 18.2% in the experiment on NCI-H460 lung; 67.7% in the experiment with HOP-92 NSCLC. Besides, the results for the growth in the experiment on A549/ATCC NSCLC, with 786-0 renal and with COLO 205 colon were 41.8%, 62.8% and 49%, respectively.
As to `C=C1C(=O)O[C@H]2[C@H]1CC/C(COC(=O)NCc1c[nH]c3ccc(Br)cc13)=C\CC[C@@]1(C)O[C@@H]21`, the growth in the experiment on NCI-H23 lung was 29.4%; in the experiment with NCI-H226 lung it was 4.62% (active); in the experiment on NCI-H322M lung, 74%; in the experiment on HOP-62 NSCLC, 58.5%; in the experiment with NCI-H460 lung it was 24.1%; with HOP-92 NSCLC, -46.3% (active). Further, the growth is 49.1% in the experiment on A549/ATCC NSCLC, -47.7% (active) with 786-0 renal and -78.2% (active) in the experiment on COLO 205 colon.
Take `N#CC(C(=O)/C(=N/NC(=O)c1ccccc1O)C(C#N)c1ccccc1)c1ccccc1` (centres undefined): the growth in the experiment on NCI-H23 lung is 55.5%; in the experiment on NCI-H226 lung, 70.5%; with HOP-62 NSCLC, 30.8%; in the experiment with NCI-H460 lung, 24.3%; with HOP-92 NSCLC, 40.4%; with NCI-H522 lung, 67.9%. In addition, the growth was 20.1% with A549/ATCC NSCLC, 85.9% with 786-0 renal and 105% in the experiment on COLO 205 colon.
As to `O=C(Cc1ccccc1)NNc1nc(Cl)nc(N2CCN(C(c3ccccc3)c3ccccc3)CC2)n1`, the growth is 83% with NCI-H23 lung; 94.2% in the experiment on NCI-H226 lung; 89.7% in the experiment with NCI-H322M lung; 98.6% in the experiment with HOP-62 NSCLC; 102% in the experiment with NCI-H460 lung; 74.3% with HOP-92 NSCLC. The growth with A549/ATCC NSCLC is 98.5%; with 786-0 renal it was 95.4%; with COLO 205 colon, 98.6%.
With `c1ccc(Cn2cnc3ccc(-c4nc(-c5ccc6c(c5)ncn6C5CCCCC5)cn5ccnc45)cc32)cc1`, the growth is -22.8% (active) in the experiment on NCI-H23 lung; -63.1% (active) in the experiment on NCI-H226 lung; 16% with NCI-H322M lung; -9.39% (active) with HOP-62 NSCLC; -20.3% (active) with NCI-H460 lung; -83.6% (active) with HOP-92 NSCLC. For the same molecule, the growth in the experiment with A549/ATCC NSCLC was -5.05% (active); with 786-0 renal it was -19.4% (active); in the experiment with COLO 205 colon, -29.9% (active).
For the molecule `Cc1cccc(NC(=O)Nc2ccc(-c3ccc4c(c3)NC(=O)/C4=C\c3ccc[nH]3)cc2)c1`, the growth with NCI-H23 lung was 61.6%; in the experiment with NCI-H226 lung it was 85.5%; in the experiment on NCI-H322M lung it was 89.8%; in the experiment on HOP-62 NSCLC, 89.8%; in the experiment on NCI-H460 lung, 26.3%; with HOP-92 NSCLC it was 127%. Besides, the growth was 83.6% in the experiment with A549/ATCC NSCLC, 103% in the experiment with 786-0 renal and 96.3% in the experiment with COLO 205 colon.
For `COc1cc2oc(-c3cccc(C(=O)Nc4ccc(Br)cc4)c3)cc(=O)c2c(OC)c1OC`, the growth in the experiment on NCI-H23 lung was 77.7%; in the experiment on NCI-H226 lung, 10.7%; in the experiment with NCI-H322M lung, 62.4%; with HOP-62 NSCLC, 58%; in the experiment with NCI-H460 lung it was 36.2%; in the experiment on HOP-92 NSCLC, 50.9%. For the same molecule, the growth is 52.3% in the experiment with A549/ATCC NSCLC, 67.4% in the experiment with 786-0 renal and 54.4% with COLO 205 colon.
As to `NNC(=O)c1ccc(-n2nc(-c3ccccc3)c3ccccc32)cc1`, the growth was 87.8% in the experiment with NCI-H23 lung; 82.3% in the experiment on NCI-H226 lung; 74.5% with NCI-H322M lung; 65.2% in the experiment with HOP-62 NSCLC; 97.2% in the experiment on NCI-H460 lung; 87.2% in the experiment with HOP-92 NSCLC. Also, the results for the growth in the experiment on A549/ATCC NSCLC and in the experiment on COLO 205 colon were 95.3% and 79.8%, respectively.
On to `Oc1ccc(C(c2ccc(O)cc2)c2ccc(Br)cn2)cc1`, for which the growth is -18.2% (active) in the experiment on NCI-H23 lung; -14% (active) in the experiment with NCI-H226 lung; -27.3% (active) in the experiment on NCI-H322M lung; 77.5% with HOP-62 NSCLC; 107% with NCI-H460 lung; -0.572% (active) in the experiment on HOP-92 NSCLC. Moreover, the growth was 37.3% in the experiment with A549/ATCC NSCLC, 89.7% in the experiment with 786-0 renal and 1.1% (active) in the experiment with COLO 205 colon.
Take `C=C1C(=O)O[C@H]2[C@H]1CC/C(CNC(=O)/C=C/c1ccccc1)=C\CC[C@@]1(C)O[C@@H]21`: the growth is 54.5% in the experiment with NCI-H23 lung; 64.8% in the experiment with NCI-H226 lung; 71.9% with NCI-H322M lung; 80.3% with HOP-62 NSCLC; 39.7% with NCI-H460 lung; -40.9% (active) in the experiment on HOP-92 NSCLC. For the same molecule, the results for the growth in the experiment with A549/ATCC NSCLC, with 786-0 renal and in the experiment with COLO 205 colon were 46.8%, -64.4% (active) and -64.7% (active), respectively.
